The campaign covered roughly 96,000 compounds. About 19,000 (20%) were called active.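 How the source made its calls: active means blocking of liver enzyme CYP2C9 beyond about 50% at 5 µM (limit read from the data); inactive means the rest.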 Only a sample is shown.
Each compound was assayed against Cytochrome P450 2C9 (Homo sapiens) (UniProt P11712) (assay: blockers of cytochrome P450 2C9 activity – biochemical, luminescence, ADME assay, primary screen (AID 777)). Details: CYP2C9 Supersomes, luciferin-H conversion, at 5 µM, stronger effect = higher value.
Sequence of Cytochrome P450 2C9 (Homo sapiens) (P11712 whole entry, looked up): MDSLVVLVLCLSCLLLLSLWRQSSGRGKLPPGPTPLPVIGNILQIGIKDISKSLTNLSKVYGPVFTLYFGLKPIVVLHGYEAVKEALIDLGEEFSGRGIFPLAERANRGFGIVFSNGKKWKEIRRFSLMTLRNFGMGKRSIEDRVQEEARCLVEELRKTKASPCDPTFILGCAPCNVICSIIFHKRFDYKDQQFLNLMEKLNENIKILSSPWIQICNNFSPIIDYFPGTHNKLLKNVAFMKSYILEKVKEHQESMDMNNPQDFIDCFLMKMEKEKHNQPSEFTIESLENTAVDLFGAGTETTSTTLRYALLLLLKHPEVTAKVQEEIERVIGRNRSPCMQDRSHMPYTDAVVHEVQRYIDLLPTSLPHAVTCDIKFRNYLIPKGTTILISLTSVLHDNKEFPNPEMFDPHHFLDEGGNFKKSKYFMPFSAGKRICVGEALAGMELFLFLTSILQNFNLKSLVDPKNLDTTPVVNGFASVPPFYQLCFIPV

Row | SMILES | inhibition
1 | Cc1cccc(NC(=O)CN2CCCN(S(=O)(=O)c3ccc(Br)s3)CC2)c1 | 11.6% (inactive)
2 | Cc1ccc(-c2csc(-c3c[nH]c4ccccc34)n2)cc1 | 9.8% (inactive)
3 | CCCOc1ccccc1-c1nc(SCCC(=O)O)n[nH]1 | -1.3% (inactive)
4 | CC(=O)Nc1ccc(N2C(=O)C3C4CC(=O)C(c5ccccc54)C3C2=O)cc1 (configuration not stated) | -8.5% (inactive)
5 | Cc1cnc(NC(=O)CSc2c(Cl)cccc2Cl)s1 | 1.4% (inactive)
6 | COc1ccc(C(=O)c2c(C)oc3cc([N+](=O)[O-])c(O)c([N+](=O)[O-])c23)cc1 | 79.8% (active)
7 | O=C(Nc1ccc2c(c1)OCCO2)c1ccncc1 | 46.2% (inactive)
8 | O=C(Cc1ccc(-n2c(=O)[nH]c3ccccc3c2=O)cc1)N1CCN(c2cccc(Cl)c2)CC1 | 57.5% (active)
9 | CCCCCn1c(SCCC(C)C)nc2c1c(=O)[nH]c(=O)n2C | 10.1% (inactive)
10 | CSc1ccccc1NC(=O)c1cc(C2CC2)on1 | -144% (inactive)
11 | O=C(O)c1ccc(NC(=O)C2CCCCC2)cc1 | -25.8% (inactive)
12 | O=C(CSc1nnc2scc(-c3ccc(F)cc3)n12)NCc1ccco1 | 55% (active)
13 | COc1ccc(C(=O)Nc2nc(-c3ccc(S(=O)(=O)N4CCOCC4)cc3)cs2)cc1 | 62.5% (active)
14 | O=C(Nc1ccccc1Cl)O/N=C(/c1ccccc1)c1ccccn1 | 22.2% (inactive)
15 | COc1ccccc1N1CCN(C(=O)c2ccc(S(=O)(=O)N3CCCCC3)cc2)CC1 | 45.8% (inactive)
16 | COc1ccc(OC)c(NC(=O)CC(Cc2ccccc2OC)C(=O)O)c1 (configuration not stated) | 40.6% (inactive)
17 | O=C(Cn1cc(C(=O)c2cccs2)c2ccccc21)NCc1cccs1 | 93.7% (active)
18 | Cc1nc2ccccc2cc1OCc1ccc(F)cc1 | 47.1% (inactive)
19 | CCOc1ccc(C(=O)NCCCN2CCCC2=O)cc1 | 12.3% (inactive)
20 | CCCCC(=O)N/N=C(\C)CC(=O)Nc1cc(Cl)ccc1OC | -51.9% (inactive)
21 | CCOC(=O)N1CCC(N(CCOC)C(=O)Nc2ccc(C)c(C)c2)CC1 | -10.6% (inactive)
22 | CC(=O)N1Cc2ccccc2CC1C(=O)O (configuration not stated) | -18.6% (inactive)
23 | CCOC(=O)C1(C(F)(F)F)N=C(N(C)C)OC(N(C)C)=N1 | 5.6% (inactive)
24 | CCOC(=O)N1CCC(NC(=O)CN2C(=O)COc3ccc(C(C)(C)C)cc32)CC1 | 10.3% (inactive)
25 | Cc1ccc(C(=O)Nc2nnc(-c3ccncc3)s2)o1 | 93.1% (active)
26 | CSc1nnc2c(n1)OC(c1ccsc1)N(C(C)=O)c1ccccc1-2 (configuration not stated) | 10% (inactive)

Row | SMILES | inhibition
27 | CC(=O)N/C(=C/c1ccc(Cl)cc1)C(=O)NCCc1c[nH]c2ccccc12 | -168% (inactive)
28 | O=C(NCC(F)(F)F)Nc1nnc(C(F)(F)F)s1 | -13.1% (inactive)
29 | O=C1/C(=C/c2cccs2)CCc2ccccc21 | 72.8% (active)
30 | CN1/C(=C\C=C2\N=C(c3ccc(F)cc3)OC2=O)C(C)(C)c2ccccc21 | 64.7% (active)
31 | Cc1ccc(-c2cc(C(=O)N/N=C/C=C/c3ccco3)c3ccccc3n2)cc1C | 34% (inactive)
32 | CCOC(=O)C1CCN(C(=O)CSc2cc(=O)n(C)c3ccccc23)CC1 | 18.3% (inactive)
33 | COc1ccc(Cn2c(=O)sc3ccccc32)cc1OC | 29.2% (inactive)
34 | O=C(CCN1C(=O)c2ccncc2C1=O)Nc1ccc2c(c1)OCCO2 | -3.9% (inactive)
35 | Cn1c(=O)c2c(nc(NCCc3ccccc3)n2Cc2ccccc2)n(C)c1=O | 5.6% (inactive)
36 | O=C(O)CCSc1nnc(-c2ccccc2)n1-c1ccccc1 | -14.5% (inactive)
37 | CCOC(=O)c1c(C(C#N)C#N)cc(C)nc1C | 41.1% (inactive)
38 | CCOc1ccc(NC(=O)C2CC(=O)N=C(N)S2)cc1 (configuration not stated) | -2.4% (inactive)
39 | CCN1CCCC1CNC(=O)c1cc2c(=O)n(C)c3ccccc3c2n1C (configuration not stated) | 8.3% (inactive)
40 | CCOc1cc(N2CCOCC2)c(OCC)cc1NC(=O)COc1cccc2cccnc12 | 0% (inactive)
41 | C=C(C)Cn1c(SCC(=O)NCc2ccco2)nc2sc3c(c2c1=O)CCC3 | 34.6% (inactive)
42 | O=C(NCCc1ccco1)c1nn(Cc2ccccc2)c(=O)c2ccccc12 | 7.4% (inactive)
43 | Cc1cc(=O)[nH]c(SCC(=O)N2c3ccccc3CC2C)n1 (configuration not stated) | 8% (inactive)
44 | CC(C)c1ccc(NC(=O)CCN2C(=O)c3ccc([N+](=O)[O-])cc3C2=O)cc1 | 14.3% (inactive)
45 | CCOc1cc(N2CCOCC2)c(OCC)cc1NC(=O)COC(=O)[C@H](Cc1c[nH]c2ccccc12)NC(C)=O | 45.8% (inactive)
46 | O=C(Nc1ccccc1)c1cccnc1Nc1ccccc1 | 1.5% (inactive)
47 | CCOc1ccc(Nc2nc(Cc3nnc(SCC(=O)NC4CCCC4)n3C)cs2)cc1 | 65.6% (active)
48 | c1ccc2c(CNn3cnnc3)cccc2c1 | -2.3% (inactive)
49 | O=C(CN1CCN(CC(=O)Nc2ccc3c(c2)OCO3)CC1)Nc1ccc(F)cc1 | 33.1% (inactive)
50 | Cc1cc(C)c(C#N)c(SCc2ccc3c(c2)OCO3)n1 | 90.5% (active)
51 | N#Cc1nc(Cc2cccc3ccccc23)oc1NCc1ccc2c(c1)OCO2 | 63.7% (active)
52 | Cn1c(=NC(=O)C2CC2)sc2cc(F)cc(F)c21 | -15.8% (inactive)

Row | SMILES | inhibition
53 | O=C1OC(NC(=O)c2ccccc2)C(N2CCOCC2)=C1Cl (configuration not stated) | -6.9% (inactive)
54 | O=C(CN1C(=O)c2ccccc2S1(=O)=O)N1CCc2ccccc21 | -5.2% (inactive)
55 | COc1ccc(OCCCON2C(=O)c3ccccc3C2=O)cc1 | 7.6% (inactive)
56 | COc1cc2cc(CN(CCN3CCCC3)C(=O)Nc3ccccc3Cl)c(=O)[nH]c2cc1OC | 15% (inactive)
57 | Cn1c(/C(C#N)=C2/CCCCCN2)nc2ccccc21 | 29.5% (inactive)
58 | CC(C)c1ccc(NS(=O)(=O)c2cn(C)c(=O)n(C)c2=O)cc1 | -7.9% (inactive)
59 | FC(F)Oc1ccccc1C1CC(c2ccc(Br)s2)Nc2ncnn21 (configuration not stated) | 91.4% (active)
60 | Cc1ccc(-n2c(SCC(=O)Nc3ccc4c(c3)OCO4)nnc2-c2ccoc2C)cc1 | -13.4% (inactive)
61 | CCN(CC)C(=O)CSc1nnc(-c2cccc(OC)c2)o1 | -55.9% (inactive)
62 | S=c1[nH]nc(-c2ccco2)n1/N=C/c1ccc(Br)s1 | -24.6% (inactive)
63 | CCCOc1ccc(C2c3c(oc4cc(C)c(C)cc4c3=O)C(=O)N2CCCN2CCOCC2)cc1 (configuration not stated) | 90.7% (active)
64 | Cc1ccc2nc(Nc3ccccc3O)nc(-c3ccccc3)c2c1 | 13.8% (inactive)
65 | CCOC(=O)c1csc(NC(=O)c2ccc(S(=O)(=O)N3CCCC3)cc2)n1 | -12.7% (inactive)
66 | Cc1cccc(NC(=S)Nc2ccc(Br)cc2)c1 | 2.2% (inactive)
67 | CC(C)CCNC(=O)CN(C(=O)Cn1nnc(-c2ccc(F)cc2)n1)C1CCCC1 | 17.3% (inactive)
68 | Cc1ccc2[nH]c3c(=O)n(Cc4ccccn4)cnc3c2c1 | 2.1% (inactive)
69 | Cc1ccc(-n2ncc3c(Nc4cccc(C(=O)O)c4)ncnc32)cc1 | 29.6% (inactive)
70 | Nc1nc(Br)c2ccccc2c1-c1ccc(F)cc1 | 2.2% (inactive)
71 | COc1ccc(Br)cc1CN1CCN(C(=O)c2cccc(OC)c2OC)CC1 | 52.9% (active)
72 | COc1ccc(CC(=O)n2nc(-c3cccnc3)nc2N)cc1 | 9% (inactive)
73 | CCOCCCNC(=O)Cc1cc(=O)[nH]c(=O)[nH]1 | -6.2% (inactive)
74 | CCOC(=O)c1ccc(NC(=O)Cn2nnc(-c3ccc(C)cc3)n2)cc1 | 32% (inactive)
75 | Cc1ccc(S(=O)(=O)N/N=C\c2cc3c(cc2[N+](=O)[O-])OCO3)cc1 | -13% (inactive)
76 | COC(=O)c1ccc(Sc2ccc(F)cc2)c(N)c1 | 43.1% (inactive)
77 | FC(F)(F)c1nnc2ccc(N3CCN(c4ccccc4)CC3)nn12 | 27.4% (inactive)
